Assay outcomes from PubChem.
Apoferritin bind: candidate novel general anesthetic via apoferritin binding | Potency, µM (doses to about 77.5 µM), for the others: at the top dose activity change, negative = displacement, hits mostly inhibitors | 350,000 compounds, 0.074% hits | AID 485281 | apoferritin/1-aminoanthracene competitive binding, fluorescence; also: % is scaled to controls: 0 for no effect and ±100 for the full control effect; nearly all actives have a fitted effect of over 20% in size
Target sequence (P02791 2-175 limits assumed): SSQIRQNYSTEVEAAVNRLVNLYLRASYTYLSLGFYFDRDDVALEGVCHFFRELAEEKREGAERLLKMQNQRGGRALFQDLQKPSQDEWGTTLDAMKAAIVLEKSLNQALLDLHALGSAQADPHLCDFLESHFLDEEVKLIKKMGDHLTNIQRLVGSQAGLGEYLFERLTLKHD
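Concentration-response curves derived by four-parameter Hill fitting of normalized fluorescence, where compounds displaced 1-AMA from 10 uM horse apoferritin following a brief 10 min room-temperature incubation; propofol titration acted as positive control.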
HepG2 viability: counter-screen for TGF-b inhibitors: cytotoxicity in HepG2 cells. Potency, µM (doses to about 46.1 µM), for inactives: at the top dose activity change, negative = cytotoxicity, usual class: cytotoxic. 410,000 compounds, 0.76% hits. HepG2 CAGA-GFP viability, ATP luminescence, 18 h. AID 588856
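CellTiter-Glo luminescence gave cytotoxicity after 18 hours at 37 degrees C. The cells were HepG2 CAGA-GFP in 1% FBS DMEM, stimulated with 500 pg/mL TGF-beta after compound addition. %Activity was normalised to no-cell wells (complete cell-killing) and DMSO (no toxicity), and curves were fitted and classified.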
S2 tox: viability counter-screen for ATXN expression inhibitors | S2 cells (HEK-293 line with an ATXN2-luciferase reporter) viability, CellTiter-Fluor protease fluorescence, 24 h | 400,000 compounds, 0.49% hits | Potency, µM (top dose mostly 56.7 µM), hits mostly cytotoxic; also: nearly all actives have a fitted effect of over 40% in size
ATXN2 expr inh: ATXN2 expression inhibition | Potency, µM (doses to about 57 µM), inactives show at the highest dose activity change, negative = inhibition, hits mostly inhibitors | HEK-293 ATXN2-luciferase reporter, luminescence, 24 h | 360,000 compounds, 0.72% hits | AID 1745845; also: % is scaled to controls: 0 for no effect and ±100 for the full control effect; nearly all actives have a fitted effect of over 55% in size
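ATXN2-luciferase reporter cells (luciferase flanked by upstream and downstream ATXN2 gene portions) were treated 24 h at 37 °C with compounds at up to 57 uM. SteadyGlo luminescence gave expression; GF-AFC fluorescence gave viability.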
TGFb SMAD3 inh: TGF-b pathway inhibition. 410,000 compounds, 1.2% hits. HepG2 CAGA-GFP TGF-b/SMAD3 reporter, GFP fluorescence, 18 h; TGF-beta stimulated, 500 pg/mL final. Potency, µM (doses to about 46.1 µM), for the others: top-dose activity, negative = inhibition, most hits filed as inhibitors. AID 588855; also: % is scaled to controls: 0 for no effect and ±100 for the full control effect; nearly all actives have a fitted effect of over 65% in size
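TGF-beta reporter screen: HEPG2 CAGA-GFP, 1% FBS, 500 pg/mL TGF-beta final, 18 h; per-cell GFP summed per well; curves fitted and categorized by class.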
* marks the source's active call; other numbers are inactive results; i = inactive; u = inconclusive; x = not tested or not shown; ! = a repeat was not active; [ ] = remark or other dose. Hits are enriched below; roughly 2.4% of the tested compounds scored in any of these assays. Calls follow the shape of the dose curve; as a rule, active = well fitted curve in the direction sought with a large enough effect; inconclusive = small, poorly fitted or top-dose-only effect, or another doubt; inactive = no such curve, though single readings can be large; an effect the other way counts as inactive or inconclusive. Potency is read from the fitted curve at half-maximal effect.

SMILES	Apoferritin bind	HepG2 viability	S2 tox	ATXN2 expr inh	TGFb SMAD3 inh
Cc1cc(Nc2ccc(Cl)cc2)nc(NCc2ccccc2)n1	u	11µM*	u	u	u
CC(N)(C(=O)O)c1ccc(S(=O)(=O)O)cc1 (stereo not drawn)	18%	x	x	x	x
COc1ccc(-c2csc(N(CCCN(C)C)C(=O)c3cccs3)n2)cc1	-20%	10µM*	u	-31%	-23%
Brc1ccccc1OCCOc1cccc2cccnc12	-8%	0%	i	30%	-26%
CC(C)c1cc(-c2n[nH]c(=O)n2-c2ccc3c(ccn3C)c2)c(O)cc1O	x	x	x	0.077µM*	x
O=C1CCC[C@@H]2C[C@@]3(C[C@@H]4CCN1[C@H]24)Nc1cc(Cl)c(Cl)cc1NC3=NCc1ccccc1	x	-32%	x	0%	11µM*
C=CCc1ccccc1OCC(=O)N/N=C/c1ccc(OC(C)=O)cc1OC(C)=O	-7%	-3%	i	22µM*	2%
COc1ccccc1C1CN(Cc2cccc(O)c2)Cc2ccccc2O1 (stereo not drawn)	x	x	i	x	x
S=C1SCN(Cc2cccs2)CN1Cc1cccs1	x	-85%	u	x	13µM*
Cc1ccc2occ(/C=N/NC(=O)[C@@H](N)Cc3ccccc3)c(=O)c2c1	-11%	10µM*	i	7%	-22%
COc1cc(NC(=O)c2cccc3c(-c4cnn(C)c4)coc23)cc(OC)c1OC	x	36%	u	18µM*	49%
CCCCCC(O)(c1ccc(OC)cc1)C(CN1CCOCC1)c1ccccc1 (stereo not drawn)	-9%	-20%	u	-32%	13µM*
Cc1cc(C(C)(C)C)ccc1OC(=O)C1=CC=CN2CCS(=O)(=O)N=C12	x	-34%	i	-2%	u
Cc1ccc(N=Nc2c(C)[nH]n(C(N)=S)c2=O)cc1C	-12%	-2%	i	123%	-5%
O=C(Cc1cccc2ccccc12)Nc1ccc(O)cc1C(=O)O	-5%	17%	i	-2%	-9%
CCCCN(CC(O)COc1cccc(C)c1)CC(O)COc1cccc(C)c1 (stereo not drawn)	-6%	-100%	u	-33%	16µM*
CSc1oc(-c2ccc(F)cc2)nc1S(=O)(=O)c1ccc(Br)cc1	-9%	0%	i	4%	0%
CCc1ccc2c(c1)C1(C(=O)N2)N2CCCC2C(C(=O)c2ccc3ccccc3c2)C12C(=O)Nc1ccccc12 (stereo not drawn)	-12%	10µM*	u	u	16µM*
CCN(CCCNC(=O)c1ccc(Sc2ccc(F)cc2)c(NC(C)=O)c1)c1ccccc1	-7%	-24%	x	x	-18%
CCS(=O)(=O)c1oc(-c2ccc(F)cc2)nc1S(=O)(=O)c1ccccc1	-5%	2.5µM*	x	x	x
Cc1cc(/C=C/c2ccnc3ccccc23)ccc1N	x	-21%	x	x	u
CN=c1scc(-c2ccccc2F)n1/N=C/c1ccc[nH]1	-12%	-24%	u	3.2µM*	-13%
Cc1ccccc1C(=O)NC(=S)N(C)C1CCCCC1	-17%	-4%	i	28%	9%
Cc1nn(CC(=O)N2c3ccccc3NC(=O)C2(C)C)c(C)c1[N+](=O)[O-]	-7%	1%	i	x	u
Cc1ccccc1CNC(=O)C1CCCN(c2nnc(C)c3c(C)n(-c4ccccc4)nc23)C1 (stereo not drawn)	-11%	-16%	32µM*	20µM*	-6%
SMILES	Apoferritin bind	HepG2 viability	S2 tox	ATXN2 expr inh	TGFb SMAD3 inh
Cc1ccccc1CCNC(=O)c1ccc2c(c1)c(C)c(C)n2Cc1ccccc1	53%	-36%	x	x	0%
CCCCCCCCCCCCCCCC[N+](C)(C)CC	x	-110%	18µM*	14µM*	u
CSCC[C@@H]1NC(=O)C/C=C\[C@@H](C)COC(=O)[C@@H](C)COC1=O	-7%[15.3 µM]	x	x	x	x
O=C1c2ccccc2C(=O)c2c1cccc2N(CCO)CCO	-16%	-2%	u	-2%	15%
CCCCN(C)c1nc(-c2ccco2)c2c(c1C#N)CC(C)(C)OC2	u	-48%	i	22µM*	u
CC1CCC(C(C)C)C(OC(=O)COC(=O)c2cccn2C)C1 (stereo not drawn)	-13%	-78%	i	1%	-1%
CC(=O)Nn1cnc2c(c1=O)C1(CCCC1)Cc1ccccc1-2	-9%	-6%	i	-4%	0%
CN(C)CCNc1ccc(CO)c2oc3ccc(O)cc3c(=O)c12	x	-27%	27µM*	21µM*	u
COC(=O)[C@@H]1CCCN1Cc1ccc2c(c1)CN(Cc1cccn1-c1ccccn1)CCO2	x	x	i	x	x
C=CCc1ccccc1OCC(O)CN1CCN(CCN2C(=O)c3cccc4cccc(c34)C2=O)CC1 (stereo not drawn)	u	-99%	u	28µM*	14µM*
CNC(=O)c1cc(Oc2ccc(NC(=O)Nc3ccc(Cl)c(C(F)(F)F)c3)cc2)ccn1	x	16µM*!	16µM*	18µM*!	u
C=CCN1C(=O)/C(=C/c2ccc(OC(C)=O)c(OCC)c2[N+](=O)[O-])SC1=S	u	-54%	x	u	7.1µM*
O=C(CS(=O)(=O)c1cccc2nsnc12)N1CCN(c2ccccc2F)CC1	2%	-66%	i	0%	16µM*
Cc1ncc2c(c1CNC(=O)c1cncs1)CCN(C(=O)c1cc(F)c(F)cc1F)C2	x	x	i	x	x
COC(=O)C1CCCCN1Cc1ccc2c(c1)CN(C(=O)c1csc(-c3cccs3)n1)CCO2 (stereo not drawn)	x	x	i	x	x
COc1cc(NS(C)(=O)=O)ccc1Nc1c2ccccc2nc2ccccc12	x	-98%	u	0.25µM*	u
CC(C)(C)n1ncc2c(=O)n(Cc3ccccc3C#N)cnc21	x	6%	x	x	-5%
CCOC(=O)CN1C(c2ccc(O)cc2)Nc2ccc(Br)cc2C1c1ccccc1 (stereo not drawn)	-15%	-96%	20µM*	u	u
COc1ccc(C(=O)C(CN2CCOCC2)c2ccccc2)cc1 (stereo not drawn)	-20%	-89%	18µM*	u	u
C#Cc1ccc([C@H]2C=C(C(=O)O)O[C@@H](OCCCCO)C2)cc1	x	-1%	i	-2%	3%
CC(=O)/C(=C/c1ccccc1)C(=O)Nc1ccccc1C	-12%	-48%	u	x	13µM*
c1ccc(-c2nc3cc4ccccc4cc3[nH]2)nc1	-4%	8.9µM*	i	-22%	-30%
CC1(C)C=Cc2c(c3c(c4c(=O)c(-c5ccc(O)cc5)coc24)OC(C)(C)CC3)O1	u	-83%	x	u	14µM*
